# High-throughput results as filed in PubChem BioAssay.
# The sample as a whole holds a higher share of hits than the screen did.
# Cycloheximide cs: counter-screen hit for Shiga toxin inhibitors, cycloheximide; cell reporter, cycloheximide protein synthesis inhibition counterscreen; max response, %; actives 12% (n = 300,000); in the data active = max response mostly above about 13%, no sharp cut-off; inactive = mostly below about 14%; also: read at 38.3 µM for the half of the compounds with a filed dose; 0% is about no effect
# Sm TGR block: blocks Schistosoma mansoni thioredoxin glutathione reductase. Potency, µM (doses to about 114 µM), inactives show at the highest dose activity change, negative = inhibition, hits mostly inhibitors. actives 3% (n = 360,000). purified TGR, DTNB reduction, TNB absorbance 405 nm; also: potency is read from the fitted curve at half-maximal effect; % is scaled to controls: 0 for no effect and ±100 for the full control effect; nearly all actives have a fitted effect of over 60% in size
#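 TGR 20 nM + NADPH 100 uM (dispensed conc.), cpd preinc 15 min RT; start with NADPH (500 uM addition) then DTNB (15 mM addition). Kinetic TNB absorbance, 405 nm filter. Four-parameter Hill fit across titration.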
# FBPA Giardia inh: Giardia lamblia aldolase inhibition; AID 2451; Potency, µM (top dose mostly 59.6 µM), for inactives: at the highest dose activity, negative = inhibition, most hits filed as inhibitors; A8B2U2; purified Giardia FBPA; actives 0.71% (n = 290,000); also: potency is read from the fitted curve at half-maximal effect; % is scaled to controls: 0 for no effect and ±100 for the full control effect; nearly all actives have a fitted effect of over 55% in size
# Target sequence (A8B2U2 whole entry, looked up): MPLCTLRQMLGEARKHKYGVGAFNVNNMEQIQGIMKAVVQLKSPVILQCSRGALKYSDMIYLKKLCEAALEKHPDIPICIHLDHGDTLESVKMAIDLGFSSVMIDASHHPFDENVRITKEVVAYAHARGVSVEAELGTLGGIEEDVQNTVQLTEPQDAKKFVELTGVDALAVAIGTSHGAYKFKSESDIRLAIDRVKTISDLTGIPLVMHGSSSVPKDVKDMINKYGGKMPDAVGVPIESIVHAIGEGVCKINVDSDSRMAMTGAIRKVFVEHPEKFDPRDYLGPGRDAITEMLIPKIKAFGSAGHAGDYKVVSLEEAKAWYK
#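 Giardia FBPA (40 nM reagent) was preincubated 10 min at RT with compound (up to 57.5 uM final), then substrate plus GAPDH/TPI/NAD/arsenate coupling system with diaphorase/resazurin was added; resorufin fluorescence (525/598 nm) was read after 20 min.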
# LmPK inhibitor: inhibitors of Leishmania mexicana pyruvate kinase; AID 1721; Q27686; purified LmPK, Kinase-Glo ATP luminescence, 1 h; actives 0.37% (n = 290,000); Potency, µM (highest dose often 57.5 µM), without a hit: at the highest dose activity change, negative = inhibition, most hits filed as inhibitors; also: potency is read from the fitted curve at half-maximal effect; % is scaled to controls: 0 for no effect and ±100 for the full control effect
#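 In 50 mM imidazole pH 7.2 with 7 mM MgCl2, LmPK (0.1 nM) turned over PEP (0.5 mM) and ADP (0.1 mM) for 1 h at room temperature. Luciferase read-out of ATP.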
# Tb PYK inh: blocks Trypanosoma brucei pyruvate kinase | Q57TT1 | TbPYK enzyme, Kinase-Glo Plus ATP luminescence, 45 min | Potency, µM (doses to about 76.8 µM), inactives show at the highest dose activity, negative = inhibition, usual class: inhibitors | actives 0.12% (n = 410,000) | AID 624173; also: potency is read from the fitted curve at half-maximal effect; % is scaled to controls: 0 for no effect and ±100 for the full control effect; nearly all actives have a fitted effect of over 50% in size
#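 T. brucei PYK with substrate was exposed to pin-transferred compounds across a concentration series, then started with 130 uM ADP (final). After 45 min at room temperature, Kinase-Glo Plus luminescence was read, normalized and curve-fitted.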
# Shiga toxin inh: inhibitors of Shiga toxin in Vero cells; Vero cells, Shiga toxin protein synthesis inhibition reporter; inhibition, % at 38.7 µM; actives 9.2% (n = 290,000); in the data active = inhibition mostly above about 28%, no sharp cut-off; inactive = mostly below about 43%; also: 0% is about no effect
# Starred values were filed as active, the others as inactive; u = inconclusive; x = not tested or not shown; [ ] = remark or other dose. Unless noted, calls follow the shape of the dose curve; as a rule, active = well fitted curve in the direction sought with a large enough effect; inconclusive = small, poorly fitted or top-dose-only effect, or another doubt; inactive = no such curve, though single readings can be large; an effect the other way counts as inactive or inconclusive.
SMILES,Cycloheximide cs,Sm TGR block,FBPA Giardia inh,LmPK inhibitor,Tb PYK inh,Shiga toxin inh
CCc1ccc(/C=C2\SC(N3CCCC3)=NC2=O)cc1,14,8%,9%,3%,-1%,32
COc1ccc(-c2nc(NC(=O)Cn3cnnn3)sc2C)cc1,15,3%,1%,3%,-3%,-3
CCc1nnc(NC(=O)c2sc3nc4c(cc3c2N)CCCCC4)s1,42*,-10%,7%,-4%,5%,46*
C[n+]1ccccc1/C=C/c1ccc2ncccc2c1,27*,-36%,-26%,-2%,-4%,40*
COCCNc1oc(/C=C/c2cccc(OC)c2)nc1S(=O)(=O)c1ccccc1,x,x,x,x,4%,x
Cc1ccc(C(=O)NC(=S)NCCCN2CCOCC2)cc1,20,3%,2%,-3%,1%,50*
O=C(OCc1ccccc1Cl)c1ccccc1C(=O)c1ccccc1,19*,-8%,4%,3%,-15%,65*
COc1ccc(C(C#N)=C2C=CC(=NO)C=C2)cc1,18*,-4%,0%,-4%,-15%,-3
CN(C)c1ccc(C2C3CCCc4ccccc4C3=NN2C)cc1 (stereo not drawn),59*,8%,0%,3%,4%,96*
O=C(Nc1sc2c(c1C(=O)NCc1ccco1)CCCC2)c1cc(=O)c2ccccc2o1,x,-20%,x,x,3%,x
CCOC(=O)N/N=C1\CC(C)CC(C)(C)C1 (stereo not drawn),11,-7%,0%,-2%,2%,25
Cc1ccc(C(=O)c2cccc(N)c2)cc1C,-10,-1%,-9%,-6%,1%,-15
CCc1ccc(NC(=O)C2C3C=CC(C4CC34)C2C(=O)O)cc1 (stereo not drawn),14*,-9%,0%,-5%,-4%,19
O/N=C\c1ccc2noc(-c3ccc(Cl)cc3)c2c1,17,0%,6%,-1%,-4%,2
COc1ccc(N2CCN(C(=O)Cc3noc4ccc(C)cc34)CC2)cc1,x,-7%,x,x,0%,x
COc1ccc(OCc2ccc(/C=N\NC(=O)c3sccc3C)o2)cc1,25*,u,x,-4%,-8%,68*
O=C(COC(=O)/C=C/c1ccc(F)cc1)NCc1ccco1,9,3%,3%,-2%,-3%,-21
c1ccc(CSc2nnc(C3CCNCC3)o2)cc1,x,2%,x,x,3%,x
COc1ccccc1C(=O)O/N=C(\N)c1ccccc1Cl,55*,-9%,-8%,-3%,-1%,119*
Cc1cccc(C(C)C)c1NC(=O)C(C)OC(=O)Cc1n[nH]c(=O)c2ccccc12 (stereo not drawn),x,4%,x,x,-2%,x
CCOc1ccc(S(=O)(=O)Nc2ccc3c(c2)OCO3)c2cccnc12,23*,-2%,-11%,2%,-12%,19
CCn1cnc2cc(NCc3ccncc3)ccc21,1,0%,-29%,1%,-6%,32
Cc1cc(C)nc(CCNC(=O)C2CCC(=O)N(Cc3ccccc3F)C2)n1 (stereo not drawn),10,0%,x,1%,-2%,17
CCN(CC)c1ccc2cc(-c3nc4ccccc4n3C)c(=O)oc2c1,37*,-10%,-18%,17%,6%,80*
CCN(CC)S(=O)(=O)c1cc(NC(=O)CSc2nccn2C)ccc1C,16*,-2%,0%,5%,1%,103*
SMILES,Cycloheximide cs,Sm TGR block,FBPA Giardia inh,LmPK inhibitor,Tb PYK inh,Shiga toxin inh
COc1ccc(CN2CCN(Cc3ccc(C(F)(F)F)cc3)CC2)c(OC)c1,-6,3%,u,-4%,20%,-4
Oc1ccc2ccccc2c1CNc1ccc(Br)cc1,5,0.63µM*,-9%,4%,-16%,-5
Cc1ccc(NC(=O)CNC(=O)Cn2cnc3sc(C)c(C)c3c2=O)cc1F,-7,5%,x,-4%,-3%,9
CCOc1ccc(CN(C)CC(=O)NCc2ccccc2Cl)cc1,12,-1%,13%,-3%,-7%,36*
O=C(CSc1nc(-c2cccs2)nc2cc(=O)[nH]n12)Nc1cccc(C(F)(F)F)c1,x,1%,x,x,-15%,x
CC1=C(C(=O)Nc2ccc(C)cc2)C(c2cccs2)NC(=S)N1 (stereo not drawn),19*,-9%,0%,6%,-2%,22
COc1ccc(C(=O)/C=C/Nc2ccc([N+](=O)[O-])cc2C)c(OC)c1,2,3%,1%,7%,9%,4
C(=N\n1cnnc1)/c1ccc(OCc2cccc3ccccc23)cc1,20*,-14%,-1%,9%,-11%,33
CC(=O)N1CCOc2ccc(S(=O)(=O)NCC3CCC(C(=O)Nc4ncccc4C)CC3)cc21 (stereo not drawn),-9,2%,x,-10%,6%,-2
COc1ccc(C2CC(c3ccccc3)=NN2C(=O)c2cccs2)cc1 (stereo not drawn),73*,1%,3%,8%,10%,75*
CC(CCN(C)C)OC(=O)c1ccc(C(C)c2ccccc2)o1 (stereo not drawn),18*,u,-2%,7%,0%,50
CCN1CCN(C(=O)c2cc(COc3c(C)cccc3C)on2)CC1,19*,-14%,6%,0%,-15%,5
CCOc1cccc(C(=O)Nc2cccc(C(C)=O)c2)c1,40*,-7%,-1%,-2%,-2%,68*
CCOc1ccc(-c2nnc(SCC(=O)c3ccc(F)cc3)n2-c2ccccc2)cc1,x,19%,x,x,5%,x
CC(=O)Nc1ccc(NC(=O)CCOc2ccccc2C)cc1,-3,2%,x,-4%,7%,24
C/C(CC(=O)Nc1cc(C)cc(C)c1)=N\NC(=O)c1ccccn1,37*,-21%,0%,-3%,0%,43*
Cc1ccc(C(=O)Nc2nnc(S(=O)(=O)N3CCCCCC3)s2)cc1,1,-19%,-16%,0%,0%,-2
O=C(O)c1ccccc1CSc1nnc2c(n1)[nH]c1ccccc12,-3,0%,9%,-23%,u,17
COc1ccc(CNc2ccc3c(c2)ncn3C)cc1OC,-1,-5%,-12%,-5%,-5%,-6
